SMILES strings stand for the structures. Calls of active or inactive are those of the source. A call without a number means that no potency is given here. Calls follow the shape of the dose curve; as a rule, active = well fitted activation curve with a large enough effect; inconclusive = small, poorly fitted or top-dose-only effect; inactive = no such curve, though single readings can be large or run the other way.
Potency is read from the fitted curve at half-maximal effect.

The experiment is described as follows: Confirmatory qHTS for Identification of Small Molecule Activators of Huntingtin-Antisense Promoter Activity. The note with it: HEK293 HTT-AS promoter firefly luciferase reporter, 24 h; series mostly up to 57.5 µM. In a few lines:
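HEK293 luciferase reporter cells, 2,500/well, cultured 24 h, then exposed to compounds at up to 57.5 uM final for 24 h at 37C. Firefly luciferase luminescence read; normalized to vehicle (0%) and zero RLU (-100%).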
A general note: qHTS replaces the single test concentration by a dilution series.
With `N#Cc1nc(-c2ccc(COc3ccc(Cl)cc3)o2)oc1N1CCC(C(N)=O)CC1`, the Potency entry was “inactive”.

As for `CC1CCN(C(=O)CN2c3ccc(Br)cc3-c3ccccc3S2(=O)=O)CC1`, the Potency is 2.69 µM (active).

Turning to `COc1ccc(-n2c(/C=C/c3cccc4ccccc34)nc3ccccc3c2=O)cc1Cl`, the Potency result is “inactive”.

Turning to `CCn1c(=O)n(CC)c2cc(N3CCCCC3)c(NC(=O)Nc3cc(Cl)ccc3OC)cc21`, the Potency result is “inactive”.

On to `Cc1ccc(CNC(=O)c2c(Nc3c(C)cccc3C)sc(C(=O)c3ccccc3)c2N)cc1`, for which the Potency result is “inactive”.

Turning to `CCc1ccc(NC(=O)c2ccc(F)c(S(=O)(=O)N3CCC(C)CC3)c2)cc1`, the Potency result was “inactive”.

With `Cc1cc(NC(=O)c2cc(-c3ccc(Cl)cc3)on2)nn1Cc1ccc(Cl)cc1`, the Potency entry was “inactive”.

As to `Cn1c(CN2CCCCC2)nc2cc(NC(=O)c3ccc(Cl)cc3)ccc21`, the Potency result is “inactive”.

Turning to `Cc1ccc(C)c(N2CCN(C(=O)CCS(=O)(=O)c3ccc4c(c3)CC(=O)N4C)CC2)c1`, the Potency result was “inactive”.

Consider `COc1cc(CN(C(=O)COc2ccc(C)cc2)c2ccccn2)cc(OC)c1OC`, for which the Potency entry is “inactive”.

For the molecule `CCCC(O)c1nc2ccccc2n1CCCCOc1ccc(OC)cc1` (centres undefined), the Potency entry is “inactive”.

For the molecule `CCOc1ccc(-n2ccnc2SCC(=O)Nc2ccc3c(c2)OCO3)cc1`, the Potency result was “inactive”.

For `CCOc1ccc(C(=O)N(Cc2cc(OC)c(OC)c(OC)c2)c2ccccn2)cc1`, the Potency entry is “inactive”.

On to `NC(=O)Nc1cc(-c2ccc(CN3CCOCC3)cc2)sc1C(N)=O`, for which the Potency was 23.9 µM (active).

Turning to `Cc1cccc(N2CCN(C(=O)C3CCCN(S(=O)(=O)c4ccc5c(c4)oc(=O)n5C)C3)CC2)c1C` (centres undefined), the Potency result is “inactive”.

With `CCc1ccc2c(c1)-c1ccccc1S(=O)(=O)N2CC(=O)N1CCC(C)CC1`, the Potency was 12 µM (active).

Turning to `CC(=O)N1CCc2c(sc(NC(=O)CSc3ccccc3)c2-c2nc3ccccc3s2)C1`, the Potency result was “inactive”.

On to `CCc1ccc2c(c1)-c1ccccc1S(=O)(=O)N2CC(=O)N1CCCCC1`, for which the Potency is 9.53 µM (active).

Consider `COc1ccc(N2CCN(C(CNC(=O)C(=O)NCc3ccc(C)cc3)c3cccnc3)CC2)cc1` (centres undefined), for which the Potency entry is “inactive”.

For `COc1ccc(S(=O)(=O)N2CCC(C(=O)Nc3ccc(Oc4ccccc4)cc3)CC2)cc1OC`, the Potency result is “inactive”.

As for `CCOC(=O)C1CCCN(S(=O)(=O)c2ccc3c(c2)CCCN3C(C)=O)C1` (centres undefined), the Potency entry was “inactive”.

In the case of `Cc1cccc(NS(=O)(=O)c2ccc3c(c2)CCN3C(=O)C2CCC2)c1`, the Potency entry was “inactive”.

On to `COc1cccc(C2=CC(c3cc(Br)ccc3F)n3nnnc3N2)c1` (centres undefined), for which the Potency entry is “inactive”.

In the case of `COc1ccc([C@@H]2CNC(=O)C2)cc1OC1CCCC1`, the Potency entry is “inactive”.

For the molecule `CCOc1ccc(S(=O)(=O)NCCc2sc3nc(-c4ccc(C)cc4)nn3c2C)cc1`, the Potency result is “inactive”.

`COc1cc(C2C(C(=O)Nc3ccccc3C)=C(C)Nc3nc(SCc4cc(C)ccc4C)nn32)ccc1O` (centres undefined): the Potency result was “inactive”.

Regarding `Cc1cc(F)ccc1NC(=O)C1CCCN(C(=O)c2cnn(-c3ccccc3)c2-n2cccc2)C1` (centres undefined), the Potency result was “inactive”.

Turning to `COc1ccc(C)cc1NS(=O)(=O)c1ccc(-c2cnc(C3CC3)o2)cc1`, the Potency entry was “inactive”.

Turning to `CN1CCCC(n2nc(Cc3ccc(Cl)cc3)c3ccccc3c2=O)CC1` (centres undefined), the Potency result is “inactive”.

On to `CCc1ccc(-n2c(SCC(=O)NC(C)CC)nc3n[nH]c(C)c3c2=N)cc1` (centres undefined), for which the Potency result was “inactive”.

For the molecule `O=C(c1ccc2c(c1)CCN2S(=O)(=O)c1ccc(Cl)cc1)N1CCN(c2ccc(F)cc2)CC1`, the Potency result is “inactive”.

Regarding `COc1cccc(NC(=O)CN2CCCN(S(=O)(=O)c3ccc(Br)cc3)CC2)c1`, the Potency entry was “inactive”.

With `O=C(NCc1cccnc1)C(=O)NCC(c1cccnc1)N1CCN(c2ccccc2F)CC1` (centres undefined), the Potency result is “inactive”.

On to `COc1cccc(Cn2c(SCc3ccc(C(=O)N4CCC(C)CC4)cc3)nc3ccncc32)c1`, for which the Potency entry was “inactive”.

`CCOc1ccccc1CNC(=O)c1ccc(NC(=O)N2CCSc3ncccc32)cc1`: the Potency entry was “inactive”.

On to `O=C(NCc1ccc(F)cc1)c1ccc(CS(=O)(=O)c2ccc(Cl)cc2)o1`, for which the Potency entry was “inactive”.

As to `Cc1ccc(Cl)cc1N1CCN(CCCNC(=O)C2COc3ccccc3C2)CC1` (centres undefined), the Potency result was “inactive”.

On to `CCOc1ccc(CNC(=O)c2ccc3nc(Cc4ccc(OC)cc4)oc3c2)cc1OC`, for which the Potency result was “inactive”.

Regarding `Cc1cc(-c2ccc(S(=O)(=O)Nc3cccc(C)c3C)s2)on1`, the Potency entry was “inactive”.

These data come from PubChem BioAssay AID1508622 (National Center for Advancing Translational Sciences (NCATS), 2021).
